# Laboratory results from PubChem BioAssay AID1851 (National Center for Advancing Translational Sciences (NCATS), 2009).
# Hit rate of the full screen: of about 16,000 compounds, about 5,100 (32%) were called active. Roughly 25% stayed inconclusive and do not appear here. Some of the results follow. Values without a mark were called inactive. The call rests on the fitted dose curve; in most records, active means well fitted curve in the direction sought with a large enough effect; inconclusive means small, poorly fitted or top-dose-only effect, or effect the other way; inactive means no such curve, though single readings can be large or run the other way.
# Target: Cytochrome P450 3A4 (Homo sapiens) (UniProt P08684)
# Sequence (P08684 whole entry, looked up): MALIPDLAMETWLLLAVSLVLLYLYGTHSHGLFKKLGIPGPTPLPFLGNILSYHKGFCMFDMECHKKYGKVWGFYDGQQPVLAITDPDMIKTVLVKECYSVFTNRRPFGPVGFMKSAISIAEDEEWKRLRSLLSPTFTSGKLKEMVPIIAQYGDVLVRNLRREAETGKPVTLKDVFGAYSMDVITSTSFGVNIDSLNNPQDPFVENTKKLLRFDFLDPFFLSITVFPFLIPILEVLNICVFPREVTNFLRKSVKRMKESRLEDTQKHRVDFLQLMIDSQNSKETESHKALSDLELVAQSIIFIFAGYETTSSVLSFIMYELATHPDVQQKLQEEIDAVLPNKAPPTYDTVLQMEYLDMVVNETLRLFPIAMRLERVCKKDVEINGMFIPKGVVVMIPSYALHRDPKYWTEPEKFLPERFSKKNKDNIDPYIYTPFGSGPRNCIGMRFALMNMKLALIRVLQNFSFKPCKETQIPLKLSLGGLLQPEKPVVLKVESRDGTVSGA
# Test: Cytochrome panel assay with activity outcomes
# Conditions: recombinant CYP, pro-luciferin dealkylation, luminescence, p450-cyp3a4; series mostly up to 57.1 µM
# On the % scale 0 is the no-effect control and ±100 the full control effect.
SMILES,"activity, negative = inhibition",AC50
O=c1sc2ccccc2n1CCCOc1ccccc1,,17.8 µM (active)
COC(=O)N1CCC2(CC1)CN(C(=O)Nc1cccc(C#N)c1)C2,,inactive
NC[C@@H]1O[C@H](O[C@@H]2[C@H](O[C@@H]3O[C@H](CO)[C@@H](COC[C@H]4O[C@@H](CN)[C@@H](O)[C@@H](O)[C@@H]4N)[C@@H]3O)[C@@H](O)[C@@H](N)C[C@H]2N)[C@@H](N)[C@H](O)[C@@H]1O,,inactive
NC(=O)NC(=O)[C@H]1CCCC[C@@H]1C(=O)O,2.92% [at 11.4 µM],
CC(=O)OC[C@@H]1O[C@H](CCO/N=C\[C@@H](C)[C@H](OCc2ccccc2)C(C)C)C=C[C@@H]1OC(C)=O,-26.2% [at 11.4 µM],
CCN1CCN(C(c2ccccn2)c2c(NC(=O)c3ccccc3)sc(C)c2C)CC1 (stereo not drawn),,8.91 µM (active)
Cc1noc(C)c1C(=O)N1CCC[C@@]2(CCN(Cc3ccccc3)C2)C1,,12.6 µM (active)
COc1ccc(NC(=O)C2(c3ccc(NC(=O)c4ccc(OC(C)=O)cc4)cc3)CCCC2)cc1,,inactive
Cc1ccc(C(=O)Nc2ccc(Cc3ccncc3)cc2)cc1[N+](=O)[O-],,0.355 µM (active)
COc1cc(CN2CCN(C(=O)CC(C)C)CC2)cc(OC)c1OC,,inactive
C[C@H](N)C(=O)O,,inactive
CCNc1ncc2nc(-c3cn(C)c4ccccc34)c(=O)n(Cc3cccc(OC)c3)c2n1,,3.98 µM (active)
CCn1cc(C(=O)O)c(=O)c2cnc(N3CCCC3)nc21,,inactive
O=C(Cc1ccc(Br)cc1)OCC(=O)c1ccc2c(c1)OCCO2,-3.84% [at 2.29 µM],
COc1ccc(Nc2cc(C(=O)NCCCN3CCN(C)CC3)c3ccccc3n2)cc1,,inactive
Cc1nc2cccc([N+](=O)[O-])c2n1CCCN(C)C,-0.756% [at 11.4 µM],
Fc1cc2nc(-c3ccncc3)[nH]c2cc1F,,1.41 µM (active)
CCCSc1cc(N2CCCC2)nc(-c2ccccc2)n1,,inactive
CN(Cc1ccco1)c1ncncc1-c1ccccc1Cl,,0.501 µM (active)
COc1cc(-c2nnc(SCC(=O)Nc3ccc4c(c3)OCCO4)o2)cc(OC)c1OC,,8.91 µM (active)
CCc1ccc(N(C(=O)c2csnn2)C(C(=O)NC(C)(C)C)c2ccncc2)cc1 (stereo not drawn),,3.98 µM (active)
CCCn1nc(Oc2nc(NCC)nc(NCC)n2)ccc1=O,,inactive
c1ccc(Nc2ncnc3ccc(-c4ccc5c(c4)OCO5)cc23)cc1,,2.51 µM (active)
CCN(CC)CC[n+]1ccc2c(C)c3[nH]c4ccc(O)cc4c3c(C)c2c1,-18.3% [at 11.4 µM],

SMILES,"activity, negative = inhibition",AC50
CO[C@@H]1CC[C@@]2(C)[C@@H](CC[C@@]3(C)[C@H]2CC=C2[C@H]4CC(C)(C)[C@H](O)[C@@H](OC(C)=O)[C@]4(CO)[C@H](O)C[C@]23C)[C@@]1(C)CO (tested in a mixture with another compound),,inactive
CN(C)c1ncc2nc(CCc3ccccc3)c(=O)n(CCc3ccccc3)c2n1,,6.31 µM (active)
COc1ccc(NC(=O)CSc2nnc(C3CC3)n2N)cc1,-8.56% [at 11.4 µM],
NCCOB(c1ccccc1)c1ccccc1,,12.6 µM (active)
CCOc1ccccc1Oc1coc2cc(OC)ccc2c1=O,,inactive
COc1cccc([C@@H]2Oc3ccc(OC)cc3/C(=N/O[C@@H](C)CN3CCCCc4nc(C)c(C)cc43)[C@@H]2O)c1,,3.98 µM (active)
CCCCCCCCCCCCCCSCC(=O)O,,inactive
CCSc1nc2c(c(=O)[nH]1)C(c1ccccn1)C1=C(CC(C)(C)CC1=O)N2 (stereo not drawn),,inactive
COc1ccc2[nH]cc(CCNc3ncncc3-c3ccc(C(=O)N(C)C)cc3)c2c1,,1 µM (active)
O=c1[nH]cc(CS(=O)(=O)Cc2c[nH]c(=O)[nH]c2=O)c(=O)[nH]1,-10.9% [at 11.4 µM],
C[C@@H](c1ccccc1)N1C(=O)[C@@H]2[C@H]3C(=CC[C@H]2C1=O)C(=O)[C@H]1O[C@H]1[C@H]3O,-19.9% [at 11.4 µM],
CCOc1ccc(CCNC(=O)CCCN2C(=O)c3ccccc3C2=O)cc1OCC,,7.08 µM (active)
Cc1ccc(CN2CC34C=CC(O3)C(C(=O)NCc3ccc5c(c3)OCO5)C4C2=O)cc1 (stereo not drawn),,0.251 µM (active)
N[C@H](C(=O)O)c1cccc(O)c1,,inactive
CCc1ccccc1NC(=O)C(C)n1nc([N+](=O)[O-])c(Br)c1C (stereo not drawn),,25.1 µM (active)
CN=c1nc(-c2ccccc2)n(-c2ccccc2)s1,,31.6 µM (active)
Cc1cc(C(=O)CSc2nnc(-c3ccccc3)o2)c(C)n1CC1COc2ccccc2O1 (stereo not drawn),,2.24 µM (active)
O=C(Nc1ccc(Cl)cc1)OCc1cc(-c2ccccc2Cl)on1,28.2% [at 2.29 µM],
COc1ccccc1CCn1c(=O)c(-c2cccs2)nc2cncnc21,,3.16 µM (active)
CC(=O)Oc1cc(C(C)C)c(OCCN(C)C)cc1C,,inactive
COc1ccc(COc2ccsc2C(=O)Nc2ccc(Cl)c(Cl)c2)cc1,,7.08 µM (active)
COc1ccc(S(=O)(=O)N2CCC(NC(=O)Nc3ccc(C)cc3)CC2)cc1,,8.91 µM (active)
NC(=NCCCCCCN=C(N)/N=C(\N)Nc1ccc(Cl)cc1)/N=C(\N)Nc1ccc(Cl)cc1,,inactive
COC(=O)c1sc2ncccc2c1OCc1c(Cl)cccc1Cl,-24.4% [at 11.4 µM],
